Values joined by “and” are separate entries in the source; they are usually repeats but may differ in a detail not shown here. Identical values can stand only once. Active and inactive are the calls of the source. Cut-off read from the data, not from the text of the source, unless noted: active = inhibition above about 80%; inactive = the rest.
Experiments:
[1] = UWB1.289 ovarian carcinoma cell growth inhibition, synergistic combos for chromothripsis tumors, BGB or cisplatin combos (AID 1671456); details: UWB1.289 ovarian carcinoma cells, stronger effect = higher value;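 note: cells exposed to compound for four days; 0% = vehicle DMSO and 100% = killing by high DMSO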
[2] = LFS_MB_2R medulloblastoma cell growth inhibition, synergistic combos for chromothripsis tumors, cisplatin combos (AID 1671457); details: LFS_MB_2R medulloblastoma cells, stronger effect = higher value;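 note: cells exposed to compound for four days before readout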
[3] = MDA-MB-436 breast carcinoma cell growth inhibition, synergistic combos for chromothripsis tumors, BGB or cisplatin combos (AID 1671458; call rule not given here;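 note: cells exposed for 96 hours; 0% = vehicle DMSO and 100% = killing by high DMSO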); details: MDA-MB-436 breast carcinoma growth inhibition, drug combinations, stronger effect = higher value
[4] = UWB1.289_BRCA1 ovarian cancer growth, cell-based, BGB or cisplatin combinations (AID 1671459); details: UWB1.289 BRCA1 ovarian carcinoma, drug combinations, stronger effect = higher value
[5] = human astrocyte viability loss, single and combined drugs, cytotoxicity control for chromothriptic childhood tumor combination screen, cell-based, BGB or cisplatin IC20 combos (AID 1671460); details: Human astrocytes, drug combinations, stronger effect = higher value;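 note: cells exposed to compounds for 96 hours before viability readout; 0% = vehicle and 100% = killing control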
[6] = growth inhibition of BT084 medulloblastoma cells, cell-based, ICGC_MB145, cisplatin and BGB IC40 combos (AID 1671461); details: drug combinations, stronger effect = higher value;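 note: cells exposed to drugs for 96 hours; 0% = vehicle DMSO and 100% = high DMSO full killing control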
[7] = growth inhibition of RCMB18 medulloblastoma cells, cell-based, cisplatin and BGB IC40 combos (AID 1671462); details: stronger effect = higher value;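 note: cells exposed to compound for four days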
[8] = growth inhibition of CRL1545 osteosarcoma cells, cell-based, cisplatin and BGB IC20 combos (AID 1671464); details: stronger effect = higher value;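 note: cells exposed to compound for 96 hours before readout; 0% = vehicle DMSO and 100% = high DMSO killing control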
F380Y = test: modulators of BK channel variants, profiling panel, selectivity assay, cell-based, U2OS BacMam, thallium flux, beta subunits (AID 1259406;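 active = thallium flux through the channel raised or lowered by more than 3 SD from vehicle-only wells, actives on both sides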;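 note: initial slope of Thallos dye fluorescence rise after thallium is added; log ratio against the mean of 0.3% DMSO vehicle wells on the same plate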); details: at 30 µM
F380Y/beta1 = test: as above; details: at 30 µM
F380Y/beta2Delta = test: as above; details: at 30 µM
F380Y/beta4 = test: as above; details: at 30 µM
[9] = molecular target: Calcium-activated potassium channel subunit alpha-1 (Homo sapiens) + Leucine-rich repeat-containing protein 26 (Homo sapiens) (UniProt Q12791+Q2I0M4); test: as above; details: F380Y/Slo1WT/gamma1, at 30 µM
R275C = test: as above; details: at 30 µM
R275C/beta1 = test: as above; details: at 30 µM
R275C/beta2Delta = test: as above; details: at 30 µM
R275C/beta4 = test: as above; details: at 30 µM
R275C/Slo1WT/beta2 = test: as above; details: at 30 µM
[10] = measured here: inhibition with BGB combination, at 0.05 µM
[11] = measured here: inhibition with cisplatin combination, at 0.05 µM
[12] = measured here: combination with cisplatin, at 0.5 µM
[13] = measured here: combination with cisplatin, at 5 µM
[14] = measured here: BGB combination, at 0.5 µM
[15] = measured here: BGB combination, at 5 µM
[16] = measured here: cisplatin combination, at 0.5 µM
[17] = measured here: cisplatin combination, at 5 µM
[18] = BGB combination, concentration series, at 5 µM
[19] = cisplatin combination, concentration series, at 5 µM
[20] = measured here: combo with BGB IC20, at 0.5 µM
[21] = measured here: combo with cisplatin IC20, at 0.5 µM
[22] = cisplatin combination, at 0.5 µM
[23] = measured here: BGB IC40 combination 0.05 uM, at 0.05 µM
[24] = measured here: BGB IC40 combination, at 0.05 µM
[25] = measured here: with BGB IC20 combination, at 0.5 µM
[26] = measured here: with cisplatin IC20 combination, at 0.5 µM

Sequence of Calcium-activated potassium channel subunit alpha-1 (Homo sapiens) + Leucine-rich repeat-containing protein 26 (Homo sapiens) (Q2I0M4 whole entry, looked up, one chain of several): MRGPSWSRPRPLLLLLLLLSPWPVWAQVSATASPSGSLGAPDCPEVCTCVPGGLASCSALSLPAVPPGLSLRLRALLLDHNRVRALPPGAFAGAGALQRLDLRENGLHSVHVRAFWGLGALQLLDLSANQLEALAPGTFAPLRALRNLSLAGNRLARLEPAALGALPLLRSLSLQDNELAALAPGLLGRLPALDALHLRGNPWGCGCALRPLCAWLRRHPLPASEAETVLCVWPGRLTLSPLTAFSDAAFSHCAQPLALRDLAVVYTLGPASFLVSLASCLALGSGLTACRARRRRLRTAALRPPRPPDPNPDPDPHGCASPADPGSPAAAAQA

## Cc1oncc1C(=O)Nc1ccc(C(F)(F)F)cc1
[1]; at 0.5 µM
  inhibition: 4.13% (inactive)
[1]; [10]
  inhibition: -13.1%
[1]; [11]
  inhibition: -27.7%
[2]; at 0.5 µM
  inhibition: -14.8% (inactive)
[2]; [12]
  inhibition: -17.8%
[2]; [13]
  inhibition: 30.1%
[3]; at 0.5 µM
  inhibition: 3.93% (inactive)
[3]; [14]
  inhibition: 12.3%
[3]; [15]
  inhibition: 48.9%
[3]; [16]
  inhibition: -7.42%
[3]; [17]
  inhibition: 42.4%
[4]; [18]
  inhibition: 74.1%
[4]; at 0.5 µM
  inhibition: 6.99% (inactive)
[4]; [19]
  inhibition: 66.1%
[5]; at 0.5 µM
  inhibition: 23.1% (inactive)
[5]; [20]
  inhibition: 15.1%
[5]; [21]
  inhibition: 28.3%
[6]; at 0.5 µM
  inhibition: 5.65% (inactive)
[6]; [22]
  inhibition: -5.97%
[6]; cisplatin combination, at 5 µM
  inhibition: 60.5%
[6]; [23]
  inhibition: 32%
[6]; single agent, at 5 µM
  inhibition: 51.2%
[7]; at 0.5 µM
  inhibition: -7.24% (inactive)
[7]; cisplatin combo, at 5 µM
  inhibition: 23.6%
[7]; [24]
  inhibition: -20.4%
[7]; [12]
  inhibition: -2.75%
[7]; single agent, at 5 µM
  inhibition: 34.1%
[8]; at 0.5 µM
  inhibition: -17.2% (inactive)
[8]; [25]
  inhibition: -12.4%
[8]; [26]
  inhibition: -21.5%
[8]; single agent, at 0.05 µM
  inhibition: -28.9%
[8]; single agent, at 5 µM
  inhibition: 28.1%

## Cc1ccnc2c1NC(=O)c1cccnc1N2C1CC1
[1]; at 0.5 µM
  inhibition: -0.21% (inactive)
[1]; [10]
  inhibition: -23.1%
[1]; [11]
  inhibition: -13.9%
[2]; at 0.5 µM
  inhibition: -7.48% (inactive)
[2]; [12]
  inhibition: 3.86%
[2]; [13]
  inhibition: -37.6%
[3]; at 0.5 µM
  inhibition: -22.8% (inactive)
[3]; [14]
  inhibition: -19.7%
[3]; [15]
  inhibition: -27%
[3]; [16]
  inhibition: -29.5%
[3]; [17]
  inhibition: -14.1%
[4]; [18]
  inhibition: -12.7%
[4]; at 0.5 µM
  inhibition: -12.9% (inactive)
[4]; [19]
  inhibition: -3.3%
[5]; at 0.5 µM
  inhibition: -5.51% (inactive)
[5]; [20]
  inhibition: -5.33%
[5]; [21]
  inhibition: 4.46%
[6]; at 0.5 µM
  inhibition: -28.8% (inactive)
[6]; [22]
  inhibition: -7.59%
[6]; cisplatin combination, at 5 µM
  inhibition: -3.69%
[6]; [23]
  inhibition: -12.5%
[6]; single agent, at 5 µM
  inhibition: -22.7%
[7]; at 0.5 µM
  inhibition: -8.82% (inactive)
[7]; cisplatin combo, at 5 µM
  inhibition: 24.6%
[7]; [24]
  inhibition: -2.75%
[7]; [12]
  inhibition: 5.5%
[7]; single agent, at 5 µM
  inhibition: -19.9%
[8]; at 0.5 µM
  inhibition: -10.3% (inactive)
[8]; [25]
  inhibition: -9.73%
[8]; [26]
  inhibition: -13%
[8]; single agent, at 0.05 µM
  inhibition: -39.8%
[8]; single agent, at 5 µM
  inhibition: 1.39%
F380Y
  log fold change Tl+ flux: -0.00202 (inactive)
F380Y/beta1
  log fold change Tl+ flux: 0.0188 (inactive)
F380Y/beta2Delta
  log fold change Tl+ flux: 0.0168 (inactive)
F380Y/beta4
  log fold change Tl+ flux: 0.0216 (inactive)
[9]
  log fold change Tl+ flux: -0.00356 (inactive)
R275C
  log fold change Tl+ flux: -0.0605 (inactive)
R275C/beta1
  log fold change Tl+ flux: -0.00377 (inactive)
R275C/beta2Delta
  log fold change Tl+ flux: 0.0164 (inactive)
R275C/beta4
  log fold change Tl+ flux: -0.0208 (inactive)
R275C/Slo1WT/beta2
  log fold change Tl+ flux: -0.00118 (inactive)

## O=C(O)P(=O)(O)O
[1]; at 0.5 µM
  inhibition: -11.3% (inactive)
[1]; [10]
  inhibition: -27.2%
[1]; [11]
  inhibition: -24%
[2]; at 0.5 µM
  inhibition: -19.3% (inactive)
[2]; [12]
  inhibition: -14.2%
[2]; [13]
  inhibition: -18.5%
[3]; at 0.5 µM
  inhibition: -30.5% (inactive)
[3]; [14]
  inhibition: -34.2%
[3]; [15]
  inhibition: -30.6%
[3]; [16]
  inhibition: -45.7%
[3]; [17]
  inhibition: -24.2%
[4]; [18]
  inhibition: -19.2%
[4]; at 0.5 µM
  inhibition: -15.7% (inactive)
[4]; [19]
  inhibition: -10.9%
[5]; at 0.5 µM
  inhibition: 0.14% (inactive)
[5]; [20]
  inhibition: 1.18%
[5]; [21]
  inhibition: -8.98%
[6]; at 0.5 µM
  inhibition: -21.4% (inactive)
[6]; [22]
  inhibition: -13.9%
[6]; cisplatin combination, at 5 µM
  inhibition: -72.5%
[6]; [23]
  inhibition: 11.4%
[6]; single agent, at 5 µM
  inhibition: -13.1%
[7]; at 0.5 µM
  inhibition: -28.6% (inactive)
[7]; cisplatin combo, at 5 µM
  inhibition: -9.59%
[7]; [24]
  inhibition: -13.4%
[7]; [12]
  inhibition: -44.4%
[7]; single agent, at 5 µM
  inhibition: -27.5%
[8]; at 0.5 µM
  inhibition: -83.7% (inactive)
[8]; [25]
  inhibition: -15.5%
[8]; [26]
  inhibition: -118%
[8]; single agent, at 0.05 µM
  inhibition: -51.7%
[8]; single agent, at 5 µM
  inhibition: -82.1%

## CNNCc1ccc(C(=O)NC(C)C)cc1
[1]; at 0.5 µM
  inhibition: 13% (inactive) and 7.15% (inactive)
[1]; [10]
  inhibition: 3.19% and 1.17%
[1]; [11]
  inhibition: 22.9% and 3.56%
[2]; at 0.5 µM
  inhibition: 14.1% (inactive) and 0.23% (inactive)
[2]; [12]
  inhibition: 6.63% and -1.71%
[2]; [13]
  inhibition: 15.9% and -32.2%
[3]; at 0.5 µM
  inhibition: 0.31% (inactive) and -0.08% (inactive)
[3]; [14]
  inhibition: 1.37% and 5.96%
[3]; [15]
  inhibition: -3.48% and 5.4%
[3]; [16]
  inhibition: 0.65% and -2.59%
[3]; [17]
  inhibition: -3.21% and 0.056%
[4]; [18]
  inhibition: -3.07% and 11.5%
[4]; at 0.5 µM
  inhibition: 8.92% (inactive) and 4.36% (inactive)
[4]; [19]
  inhibition: 2.73% and 5.28%
[5]; at 0.5 µM
  inhibition: -1.46% (inactive) and -4.45% (inactive)
[5]; [20]
  inhibition: 4.04% and -5.12%
[5]; [21]
  inhibition: -5.05% and -7.38%
[6]; at 0.5 µM
  inhibition: 9.13% (inactive) and -8.81% (inactive)
[6]; [22]
  inhibition: -8.59% and 0.014%
[6]; cisplatin combination, at 5 µM
  inhibition: 13.7% and 11%
[6]; [23]
  inhibition: 8.15% and 2.42%
[6]; single agent, at 5 µM
  inhibition: -0.995% and -8.33%
[7]; at 0.5 µM
  inhibition: 5.59% (inactive) and 7.58% (inactive)
[7]; cisplatin combo, at 5 µM
  inhibition: 1.81% and -25.8%
[7]; [24]
  inhibition: -9.15% and -22.9%
[7]; [12]
  inhibition: 38.1% and 9.89%
[7]; single agent, at 5 µM
  inhibition: -25.5% and 7.57%
[8]; at 0.5 µM
  inhibition: -9.96% (inactive) and 0.27% (inactive)
[8]; [25]
  inhibition: -28.2% and -29.3%
[8]; [26]
  inhibition: -2.5% and 13.1%
[8]; single agent, at 0.05 µM
  inhibition: -6% and -6.52%
[8]; single agent, at 5 µM
  inhibition: -28.8% and -29%
F380Y
  log fold change Tl+ flux: -0.0305 (inactive)
F380Y/beta1
  log fold change Tl+ flux: 0.0168 (inactive)
F380Y/beta2Delta
  log fold change Tl+ flux: 0.00407 (inactive)
F380Y/beta4
  log fold change Tl+ flux: -0.0214 (inactive)
[9]
  log fold change Tl+ flux: -0.0918 (inactive)
R275C
  log fold change Tl+ flux: -0.164 (active)
R275C/beta1
  log fold change Tl+ flux: -0.022 (inactive)
R275C/beta2Delta
  log fold change Tl+ flux: -0.0281 (inactive)
R275C/beta4
  log fold change Tl+ flux: 0.042 (inactive)
R275C/Slo1WT/beta2
  log fold change Tl+ flux: 0.0113 (inactive)

From PubChem BioAssay
